Assay results published in ChEMBL document CHEMBL1961873, “Compounds: GSK PKIS; Assays: Nanosyn kinase panel” (2012).

Columns and labels:
[1] = molecular target: Tyrosine-protein kinase receptor UFO (Homo sapiens) (UniProt P30530); conditions: at 1 µM
[2] = molecular target: Tyrosine-protein kinase Blk (Homo sapiens) (UniProt P51451); conditions: at 0.1 µM
[3] = molecular target: Tyrosine-protein kinase Blk (Homo sapiens) (UniProt P51451); conditions: at 1 µM
[4] = molecular target: T1, Cytoplasmic tyrosine-protein kinase BMX (Homo sapiens) (UniProt P51813); conditions: at 0.1 µM
T1 sequence (whole entry): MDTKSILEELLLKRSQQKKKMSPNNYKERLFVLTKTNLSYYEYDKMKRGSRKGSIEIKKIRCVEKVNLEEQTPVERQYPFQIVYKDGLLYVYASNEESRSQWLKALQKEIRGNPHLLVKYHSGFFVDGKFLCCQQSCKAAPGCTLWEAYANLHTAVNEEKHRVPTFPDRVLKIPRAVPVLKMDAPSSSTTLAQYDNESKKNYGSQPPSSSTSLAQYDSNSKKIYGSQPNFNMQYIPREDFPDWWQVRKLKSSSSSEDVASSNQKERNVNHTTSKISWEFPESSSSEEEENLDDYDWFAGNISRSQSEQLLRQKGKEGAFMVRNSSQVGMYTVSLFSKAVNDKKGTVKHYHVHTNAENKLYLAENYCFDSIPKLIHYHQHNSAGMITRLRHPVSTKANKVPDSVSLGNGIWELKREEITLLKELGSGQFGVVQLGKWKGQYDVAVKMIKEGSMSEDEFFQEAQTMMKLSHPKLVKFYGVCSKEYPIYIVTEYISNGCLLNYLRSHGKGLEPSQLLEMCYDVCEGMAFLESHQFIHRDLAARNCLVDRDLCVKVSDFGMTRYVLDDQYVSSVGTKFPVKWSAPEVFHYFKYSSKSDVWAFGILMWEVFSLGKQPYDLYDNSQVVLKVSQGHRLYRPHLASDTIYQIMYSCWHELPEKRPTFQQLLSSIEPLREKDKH

[5] = molecular target: T1, Cytoplasmic tyrosine-protein kinase BMX (Homo sapiens); conditions: at 1 µM
[6] = molecular target: Protein-tyrosine kinase 6 (Homo sapiens) (UniProt Q13882); conditions: at 0.1 µM
Sequence of Protein-tyrosine kinase 6 (Homo sapiens) (Q13882 whole entry, looked up): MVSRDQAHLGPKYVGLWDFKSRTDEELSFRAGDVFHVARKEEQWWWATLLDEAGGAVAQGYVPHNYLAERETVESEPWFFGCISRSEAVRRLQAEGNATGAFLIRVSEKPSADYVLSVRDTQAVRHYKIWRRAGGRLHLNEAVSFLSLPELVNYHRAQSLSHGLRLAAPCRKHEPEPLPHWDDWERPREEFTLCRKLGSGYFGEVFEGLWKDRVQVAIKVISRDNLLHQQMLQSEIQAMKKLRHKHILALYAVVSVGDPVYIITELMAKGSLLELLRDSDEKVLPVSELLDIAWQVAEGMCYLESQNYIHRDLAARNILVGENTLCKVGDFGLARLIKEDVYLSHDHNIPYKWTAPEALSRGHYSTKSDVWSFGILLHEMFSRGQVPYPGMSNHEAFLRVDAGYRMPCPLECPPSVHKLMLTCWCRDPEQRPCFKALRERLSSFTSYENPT

[7] = molecular target: Protein-tyrosine kinase 6 (Homo sapiens) (UniProt Q13882); conditions: at 1 µM
[8] = molecular target: Tyrosine-protein kinase BTK (Homo sapiens) (UniProt Q06187); conditions: at 0.1 µM
Sequence of Tyrosine-protein kinase BTK (Homo sapiens) (Q06187 whole entry): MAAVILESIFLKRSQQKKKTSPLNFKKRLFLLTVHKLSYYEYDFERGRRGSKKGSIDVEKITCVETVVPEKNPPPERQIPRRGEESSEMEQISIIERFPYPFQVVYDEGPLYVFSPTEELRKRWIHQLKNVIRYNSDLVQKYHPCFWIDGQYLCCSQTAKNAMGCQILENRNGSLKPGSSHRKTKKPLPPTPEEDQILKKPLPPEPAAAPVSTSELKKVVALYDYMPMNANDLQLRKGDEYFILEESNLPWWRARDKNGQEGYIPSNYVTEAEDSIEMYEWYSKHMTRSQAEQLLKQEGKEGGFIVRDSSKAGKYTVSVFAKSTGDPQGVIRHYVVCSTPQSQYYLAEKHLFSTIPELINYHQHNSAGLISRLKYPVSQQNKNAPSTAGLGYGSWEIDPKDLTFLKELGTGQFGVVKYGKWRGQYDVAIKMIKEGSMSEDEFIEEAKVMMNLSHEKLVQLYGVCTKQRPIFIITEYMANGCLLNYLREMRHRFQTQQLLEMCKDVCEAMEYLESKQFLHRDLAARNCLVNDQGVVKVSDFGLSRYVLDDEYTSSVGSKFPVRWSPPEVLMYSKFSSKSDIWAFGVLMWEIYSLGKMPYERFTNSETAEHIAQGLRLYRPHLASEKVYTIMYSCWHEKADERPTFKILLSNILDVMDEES

[9] = molecular target: Tyrosine-protein kinase BTK (Homo sapiens) (UniProt Q06187); conditions: at 1 µM
[10] = molecular target: Tyrosine-protein kinase CSK (Homo sapiens) (UniProt P41240); conditions: at 0.1 µM
[11] = molecular target: Tyrosine-protein kinase CSK (Homo sapiens) (UniProt P41240); conditions: at 1 µM
[12] = molecular target: T2, Discoidin domain-containing receptor 2 (Homo sapiens) (UniProt Q16832); conditions: at 0.1 µM
T2 sequence (whole entry): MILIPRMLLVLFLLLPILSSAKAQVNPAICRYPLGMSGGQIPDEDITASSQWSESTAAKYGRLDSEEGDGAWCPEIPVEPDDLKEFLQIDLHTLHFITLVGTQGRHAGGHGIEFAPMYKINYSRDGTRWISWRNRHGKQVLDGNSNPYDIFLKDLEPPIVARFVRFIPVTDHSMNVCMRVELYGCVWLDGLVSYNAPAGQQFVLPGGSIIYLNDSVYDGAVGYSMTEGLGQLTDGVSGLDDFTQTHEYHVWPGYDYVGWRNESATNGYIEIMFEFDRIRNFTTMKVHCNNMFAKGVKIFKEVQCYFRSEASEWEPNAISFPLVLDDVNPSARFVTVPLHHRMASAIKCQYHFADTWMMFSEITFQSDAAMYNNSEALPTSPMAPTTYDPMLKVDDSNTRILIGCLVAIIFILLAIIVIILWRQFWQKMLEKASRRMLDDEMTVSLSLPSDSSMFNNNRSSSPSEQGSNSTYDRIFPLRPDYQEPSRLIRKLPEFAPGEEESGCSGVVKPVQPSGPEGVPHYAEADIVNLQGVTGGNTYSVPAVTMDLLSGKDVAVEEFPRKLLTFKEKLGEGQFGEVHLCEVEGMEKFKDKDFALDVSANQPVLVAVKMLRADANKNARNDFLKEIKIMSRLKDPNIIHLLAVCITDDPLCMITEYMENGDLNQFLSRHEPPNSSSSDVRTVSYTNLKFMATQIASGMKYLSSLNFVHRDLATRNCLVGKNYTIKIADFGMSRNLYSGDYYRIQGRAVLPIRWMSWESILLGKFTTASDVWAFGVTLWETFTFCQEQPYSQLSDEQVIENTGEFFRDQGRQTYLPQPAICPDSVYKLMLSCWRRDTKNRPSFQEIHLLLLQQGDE

[13] = molecular target: T2, Discoidin domain-containing receptor 2 (Homo sapiens); conditions: at 1 µM
[14] = molecular target: Epidermal growth factor receptor (Homo sapiens) (UniProt P00533); conditions: at 0.1 µM
[15] = molecular target: Epidermal growth factor receptor (Homo sapiens) (UniProt P00533); conditions: at 1 µM
[16] = system: Epidermal growth factor receptor (Homo sapiens), P00533 [L858R]; conditions: at 0.1 µM
[17] = system: Epidermal growth factor receptor (Homo sapiens), P00533 [L858R]; conditions: at 1 µM
[18] = system: Epidermal growth factor receptor (Homo sapiens), P00533 [L861Q]; conditions: at 0.1 µM
Sequence of Epidermal growth factor receptor (Homo sapiens), P00533 [L861Q] (P00533 whole entry L861Q): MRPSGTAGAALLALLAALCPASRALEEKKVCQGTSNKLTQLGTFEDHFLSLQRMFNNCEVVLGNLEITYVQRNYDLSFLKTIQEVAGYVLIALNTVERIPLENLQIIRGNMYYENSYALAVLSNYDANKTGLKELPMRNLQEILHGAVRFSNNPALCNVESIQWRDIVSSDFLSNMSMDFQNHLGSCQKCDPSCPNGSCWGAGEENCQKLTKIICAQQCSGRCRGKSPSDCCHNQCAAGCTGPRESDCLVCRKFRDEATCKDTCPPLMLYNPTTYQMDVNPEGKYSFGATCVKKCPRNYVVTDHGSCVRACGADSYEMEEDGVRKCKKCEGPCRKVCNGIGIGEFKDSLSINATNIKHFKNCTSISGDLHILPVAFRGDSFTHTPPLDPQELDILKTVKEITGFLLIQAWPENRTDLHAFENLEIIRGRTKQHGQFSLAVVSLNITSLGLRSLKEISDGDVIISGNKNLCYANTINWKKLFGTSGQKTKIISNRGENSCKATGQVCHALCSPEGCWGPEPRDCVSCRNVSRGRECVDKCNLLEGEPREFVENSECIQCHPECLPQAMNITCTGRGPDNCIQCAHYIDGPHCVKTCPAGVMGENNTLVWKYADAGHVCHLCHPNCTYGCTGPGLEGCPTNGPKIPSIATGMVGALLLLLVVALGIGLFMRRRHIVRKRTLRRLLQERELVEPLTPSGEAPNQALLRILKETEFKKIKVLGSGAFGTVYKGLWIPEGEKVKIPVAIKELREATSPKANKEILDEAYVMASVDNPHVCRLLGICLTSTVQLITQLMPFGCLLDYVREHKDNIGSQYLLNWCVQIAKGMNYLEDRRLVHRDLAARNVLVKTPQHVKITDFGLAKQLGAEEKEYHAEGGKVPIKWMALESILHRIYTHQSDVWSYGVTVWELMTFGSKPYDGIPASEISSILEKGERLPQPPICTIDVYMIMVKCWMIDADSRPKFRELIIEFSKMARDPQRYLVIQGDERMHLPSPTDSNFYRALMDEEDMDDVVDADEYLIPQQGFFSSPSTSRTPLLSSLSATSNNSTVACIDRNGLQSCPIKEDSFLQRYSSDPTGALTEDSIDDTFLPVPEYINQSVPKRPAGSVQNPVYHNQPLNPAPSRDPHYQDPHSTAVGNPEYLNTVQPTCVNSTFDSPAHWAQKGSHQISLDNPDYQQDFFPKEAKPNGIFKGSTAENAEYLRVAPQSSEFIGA

[19] = system: Epidermal growth factor receptor (Homo sapiens), P00533 [L861Q]; conditions: at 1 µM
[20] = system: Epidermal growth factor receptor (Homo sapiens), P00533 [T790M]; conditions: at 0.1 µM
Sequence of Epidermal growth factor receptor (Homo sapiens), P00533 [T790M] (P00533 whole entry T790M): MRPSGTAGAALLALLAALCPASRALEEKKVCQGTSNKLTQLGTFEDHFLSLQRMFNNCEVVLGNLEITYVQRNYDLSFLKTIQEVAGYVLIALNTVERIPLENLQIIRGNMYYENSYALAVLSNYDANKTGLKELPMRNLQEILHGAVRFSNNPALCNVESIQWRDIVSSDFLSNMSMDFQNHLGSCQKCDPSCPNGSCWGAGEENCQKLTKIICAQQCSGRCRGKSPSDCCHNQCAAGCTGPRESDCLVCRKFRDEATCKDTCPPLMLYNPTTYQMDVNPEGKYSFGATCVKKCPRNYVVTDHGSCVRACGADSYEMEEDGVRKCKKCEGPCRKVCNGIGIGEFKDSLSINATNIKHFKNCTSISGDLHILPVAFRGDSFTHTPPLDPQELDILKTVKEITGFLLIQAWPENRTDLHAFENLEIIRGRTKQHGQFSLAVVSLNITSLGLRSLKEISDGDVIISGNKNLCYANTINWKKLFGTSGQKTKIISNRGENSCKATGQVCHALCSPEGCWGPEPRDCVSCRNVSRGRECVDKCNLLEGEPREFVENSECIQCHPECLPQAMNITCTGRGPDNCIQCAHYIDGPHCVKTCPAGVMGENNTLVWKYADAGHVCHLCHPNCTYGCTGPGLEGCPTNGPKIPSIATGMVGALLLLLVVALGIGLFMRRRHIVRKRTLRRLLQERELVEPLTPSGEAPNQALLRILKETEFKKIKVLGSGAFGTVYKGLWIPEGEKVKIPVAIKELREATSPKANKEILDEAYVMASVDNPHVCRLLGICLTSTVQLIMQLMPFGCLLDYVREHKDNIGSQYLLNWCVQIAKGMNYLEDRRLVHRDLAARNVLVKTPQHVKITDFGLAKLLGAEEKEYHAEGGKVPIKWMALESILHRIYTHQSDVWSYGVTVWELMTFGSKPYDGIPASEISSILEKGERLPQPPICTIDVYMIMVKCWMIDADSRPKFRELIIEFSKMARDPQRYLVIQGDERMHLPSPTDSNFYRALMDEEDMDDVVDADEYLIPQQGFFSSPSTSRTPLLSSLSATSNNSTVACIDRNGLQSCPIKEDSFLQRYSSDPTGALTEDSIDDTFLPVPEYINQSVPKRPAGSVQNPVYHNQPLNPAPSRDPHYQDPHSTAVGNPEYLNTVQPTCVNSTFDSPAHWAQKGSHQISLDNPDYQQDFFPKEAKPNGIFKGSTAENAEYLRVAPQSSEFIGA

Sequence of Tyrosine-protein kinase receptor UFO (Homo sapiens) (P30530 whole entry): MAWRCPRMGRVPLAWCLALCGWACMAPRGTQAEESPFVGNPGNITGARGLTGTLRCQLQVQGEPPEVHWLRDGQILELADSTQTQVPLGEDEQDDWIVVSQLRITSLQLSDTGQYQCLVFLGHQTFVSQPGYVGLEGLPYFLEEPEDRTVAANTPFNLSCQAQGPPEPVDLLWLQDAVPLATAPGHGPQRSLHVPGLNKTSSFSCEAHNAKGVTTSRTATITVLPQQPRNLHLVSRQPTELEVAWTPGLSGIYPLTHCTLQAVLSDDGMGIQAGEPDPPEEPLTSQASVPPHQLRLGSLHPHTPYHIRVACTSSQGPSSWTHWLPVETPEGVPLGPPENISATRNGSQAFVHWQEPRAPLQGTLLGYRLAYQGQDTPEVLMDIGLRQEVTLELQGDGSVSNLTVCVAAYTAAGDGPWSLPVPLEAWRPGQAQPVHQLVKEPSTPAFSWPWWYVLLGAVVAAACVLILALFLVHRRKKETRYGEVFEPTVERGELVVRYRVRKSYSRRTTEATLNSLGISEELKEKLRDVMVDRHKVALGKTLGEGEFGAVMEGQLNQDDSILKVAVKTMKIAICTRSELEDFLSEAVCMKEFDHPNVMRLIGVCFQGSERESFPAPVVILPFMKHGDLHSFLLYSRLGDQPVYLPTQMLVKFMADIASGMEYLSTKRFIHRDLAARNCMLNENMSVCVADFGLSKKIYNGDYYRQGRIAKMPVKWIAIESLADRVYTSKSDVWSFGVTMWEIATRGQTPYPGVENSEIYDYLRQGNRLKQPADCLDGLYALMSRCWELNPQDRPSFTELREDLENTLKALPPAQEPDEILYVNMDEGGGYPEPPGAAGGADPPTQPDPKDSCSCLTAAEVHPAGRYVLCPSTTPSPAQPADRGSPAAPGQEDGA
Sequence of Tyrosine-protein kinase Blk (Homo sapiens) (P51451 2-505 limits assumed): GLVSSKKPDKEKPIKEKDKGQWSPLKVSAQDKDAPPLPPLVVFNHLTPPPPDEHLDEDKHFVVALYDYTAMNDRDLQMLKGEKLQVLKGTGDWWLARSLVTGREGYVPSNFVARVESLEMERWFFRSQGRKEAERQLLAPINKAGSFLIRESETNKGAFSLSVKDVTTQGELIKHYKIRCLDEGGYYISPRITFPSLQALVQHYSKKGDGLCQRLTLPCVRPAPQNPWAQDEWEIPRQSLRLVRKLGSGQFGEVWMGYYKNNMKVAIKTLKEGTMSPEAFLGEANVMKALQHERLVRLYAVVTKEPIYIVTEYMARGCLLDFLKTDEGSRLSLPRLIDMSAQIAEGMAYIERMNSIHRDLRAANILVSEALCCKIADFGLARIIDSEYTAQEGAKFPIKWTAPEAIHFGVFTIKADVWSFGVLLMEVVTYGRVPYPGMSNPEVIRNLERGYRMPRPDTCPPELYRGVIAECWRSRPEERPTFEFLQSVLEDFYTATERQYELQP

Structure (SMILES)	inhibition [1]	inhibition [2]	inhibition [3]	inhibition [4]	inhibition [5]	inhibition [6]	inhibition [7]	inhibition [8]	inhibition [9]	inhibition [10]	inhibition [11]	inhibition [12]	inhibition [13]	inhibition [14]	inhibition [15]	inhibition [16]	inhibition [17]	inhibition [18]	inhibition [19]	inhibition [20]
CC1=C(C(=O)Nc2ccc3[nH]ncc3c2)C(c2ccc(Cl)c(Cl)c2)CC(=O)N1 (configuration not stated)	-5.55%	1.97%	18.3%	-1.91%	2.22%	3.17%	3.02%	0.53%	3.13%	1.65%	4.23%	3.12%	3.67%	6.77%	8.22%	1.45%	5.4%	1.95%	0.96%	0.19%
CCn1c(-c2nonc2N)nc2c(C#CC(C)(C)O)nc(OC[C@@H](N)c3ccccc3)cc21	3.03%	0.59%	0.29%	-0.32%	0.02%	0.79%	-0.34%	-0.1%	1.72%	-1.24%	-2.13%	4.51%	12.2%	0.44%	3.81%	-1.04%	-2.49%	-1.53%	-1.51%	-1.77%
COc1ccc2cc(-c3c(-c4ccncc4)nc(-c4ccc([S+](C)[O-])cc4)n3C)ccc2c1 (configuration not stated)	-3.32%	1.88%	6.67%	4.9%	3.64%	8.25%	42%	0.83%	1.4%	1.52%	-2.89%	1.35%	3.95%	6.79%	3.4%	2.1%	0.76%	1.88%	1.02%	-0.14%
Nc1ncnc2occ(-c3ccc(NC(=O)Nc4cccc(C(F)(F)F)c4)cc3)c12	45.3%	7.81%	49.1%	20.4%	71.3%	2.23%	7.46%	0.15%	6.68%	7.62%	44.4%	64%	79.2%	1.36%	7.97%	3.92%	6.22%	2.76%	3.15%	2.8%
CS(=O)(=O)CCN(CC#N)Cc1ccc(-c2ccc3ncnc(Nc4ccc(OCc5cccc(F)c5)c(Cl)c4)c3c2)o1	-5.07%	-2.59%	-2.7%	1.65%	3.9%	2.35%	4.81%	-4.96%	-5.01%	3.24%	4.77%	0.7%	0.75%	69.4%	77.2%	36.5%	83.6%	41.5%	76.2%	1.04%
N#Cc1c(NC(=O)c2cccc3ccccc23)sc2c1CCCC2	-1.11%	1.28%	2.44%	3.61%	2.91%	3.4%	3.17%	-1.4%	0.24%	0.06%	0.21%	2.55%	2.6%							
CC(=O)Nc1cccc(C#Cc2cncnc2Nc2ccc(OCc3cccc(F)c3)c(Cl)c2)n1	1.38%	1.94%	1.82%	1.43%	0.97%	-2.54%	1.12%	0.29%	0.86%	-1.09%	3.91%	2.33%	1.71%	69.5%	77.7%	24.8%	72.5%	29.1%	55.6%	0.03%
CCCN1CCC=C(c2ccc(Nc3nc(Nc4ccccc4C(N)=O)c4cc[nH]c4n3)c(C)c2)C1	58.1%	1.84%	9.78%	3.95%	7.54%	1.91%	17.4%	-2.03%	-0.62%	-1.32%	1.79%	1.12%	3.26%	3.3%	8.18%	0.06%	9.35%	1.44%	6.61%	2.92%
Cc1ccc(NC(=O)c2ccnc(N3CCCC3)c2)cc1-c1ccc(C(=O)NCC2CC2)cc1	1.21%	-1.39%	-0.22%	2.83%	4.79%	4.19%	3.04%	-3.6%	-2.42%	2.53%	-0.29%	3.77%	22.6%	-4.33%	-3.35%	-1.08%	-0.58%	2.11%	-3.41%	1.68%
[O-][S+]1CCN(Cc2ccc(-c3ccc4ncnc(Nc5ccc(OCc6ccccc6)c(F)c5)c4c3)o2)CC1	-2.42%	1.92%	5.97%	4.65%	5.88%	0.34%	6.21%	1.11%	1.74%	3.39%	-3.52%	0.34%	0.62%	84.1%	90.7%	42.6%	84.9%	39.7%	68.6%	4.05%
COC(=O)Nc1nc2cc(Oc3ccc(NC(=O)Nc4cccc(C(=O)O)c4)cc3)ccc2[nH]1	-0.32%	-1.59%	0.01%	0.22%	0.47%	0.95%	-0.37%	-1.95%	-2.57%	2.42%		8.64%	48.8%	-1.69%	-2.11%	2.63%	2.26%	2.15%	0.36%	1.78%
CCn1c(-c2nonc2N)nc2ccncc21	1.22%	0.68%	2.01%	3.88%	-0.38%	-0.74%	-3.65%	-0.43%	1.46%	-1.68%	-5.08%	0.25%	0.08%	0.86%	2.64%	-3.87%	-4.06%	0.79%	-0.98%	-0.65%
COc1ccc(-c2coc3ncnc(N)c23)cc1	-2.11%	1.6%	5.06%	7.73%	6.07%	3.81%	11.8%	0.04%	2.7%	2.45%	0.88%	2.79%	2.69%	-0.38%	2.37%	1.46%	1.48%	1.51%	-0.75%	1.2%
